Results on 9 molecules are retold here after PubChem BioAssay (NCI).

Holding throughout (test): NCI-60 one-dose screen, 48 h (100 = growth as untreated, 0 = no growth, -100 = all killed)
The test system of one experiment is HCT-15 colon. The settings on record: 10 µM.
The next experiment deals with HT29 colon. As to conditions: 10 µM.
Another experiment deals with SNB-75 CNS. As to conditions: 10 µM.
A further experiment has as its system SNB-19 CNS. The settings on record: 10 µM.
A further experiment relates to U251 CNS. The settings on record: 10 µM.
The test system of a further experiment is SK-MEL-5 melanoma. The settings on record: 10 µM.
In a further experiment the test system is UACC-62 melanoma. As to conditions: 10 µM unless noted.
The subject of the next experiment is LOX IMVI melanoma. The settings on record: 10 µM.
The test system of a further experiment is SK-MEL-28 melanoma. As to conditions: 10 µM.
Another experiment has as its system SK-MEL-2 melanoma. As to conditions: 10 µM.
A further experiment deals with EKVX NSCLC. As to conditions: 10 µM.
A further experiment concerns SN12C renal. The settings on record: 10 µM.
A further experiment deals with UO-31 renal. The settings on record: 10 µM.
The next experiment deals with TK-10 renal. As to conditions: 10 µM unless noted.
In the next experiment the test system is ACHN renal. As to conditions: 10 µM.
The next experiment relates to A498 renal. As to conditions: 10 µM.
For a further experiment, the system named is CCRF-CEM leukemia. The settings on record: 10 µM.
For another experiment, the system named is MOLT-4 leukemia. As to conditions: 10 µM.
The test system of a further experiment is CAKI-1 renal. As to conditions: 10 µM.
The subject of the next experiment is PC-3 prostate. As to conditions: 10 µM.

This is part of a sample that, as a whole, favours compounds with a hit. Of some 83,000 tested, about 20% had one in any assay.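 Compound tested at a single concentration for 48 hours in 96-well plates; a percent growth value below 10 was scored as active.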 Unmarked numbers belong to inactive results. Active and inactive are the calls of the source.

In the case of `COc1cc(CN)ccc1O`, the growth is 111% in the experiment with HCT-15 colon; 91.8% with HT29 colon; 88.8% in the experiment with SNB-75 CNS; 94.9% with SNB-19 CNS; 96% in the experiment on U251 CNS; 102% with SK-MEL-5 melanoma. In addition, the growth with UACC-62 melanoma is 90.1%; in the experiment on LOX IMVI melanoma, 89.8%; with SK-MEL-28 melanoma, 117%; with SK-MEL-2 melanoma it was -8.32% (active); with EKVX NSCLC, 71.3%; in the experiment with SN12C renal, 81.7%. Besides, the growth with UO-31 renal is 82.7%; in the experiment on TK-10 renal, 88.4%; in the experiment on ACHN renal, 96%; in the experiment with A498 renal, 128%; in the experiment on CCRF-CEM leukemia, 93.1%; with MOLT-4 leukemia it was 134%.
Consider `OCc1ccc(-c2ccc(-c3ccc(CO)s3)o2)s1`, for which the growth in the experiment with HCT-15 colon was 51%; with HT29 colon it was -26.5% (active); in the experiment on SNB-75 CNS, 58.8%; with SNB-19 CNS, 78.4%; in the experiment with U251 CNS it was 15.3%; in the experiment on SK-MEL-5 melanoma, 60.6%. In addition, the growth in the experiment on UACC-62 melanoma is -35% (active); with LOX IMVI melanoma it was 73.2%; in the experiment with SK-MEL-2 melanoma it was 79.7%; in the experiment on EKVX NSCLC it was 99.9%; in the experiment on SN12C renal it was 55.7%; in the experiment on UO-31 renal, 41.4%. Further, the growth with TK-10 renal is -20.9% (active); in the experiment on ACHN renal, 63.7%; in the experiment on CAKI-1 renal, -54.3% (active); in the experiment on A498 renal, -89.1% (active); in the experiment with CCRF-CEM leukemia, 41.5%; with MOLT-4 leukemia, 33.1%.
In the case of `Nc1nc(N)c(N=Nc2ccc(C(=O)O)cc2)c(N)n1`, the growth in the experiment with HCT-15 colon was 109%; with HT29 colon it was 105%; in the experiment on SNB-75 CNS, 103%; in the experiment with SNB-19 CNS it was 95.1%; in the experiment on U251 CNS, 103%; with SK-MEL-5 melanoma, 100%. Besides, the growth is 94.4% in the experiment on UACC-62 melanoma; 101% with LOX IMVI melanoma; 103% in the experiment with SK-MEL-28 melanoma; 97.1% in the experiment on SK-MEL-2 melanoma; 100% in the experiment with EKVX NSCLC; 91.4% in the experiment with SN12C renal. The growth in the experiment on UO-31 renal was 53.6%; with TK-10 renal it was 130%; in the experiment on ACHN renal, 103%; in the experiment on A498 renal, 96.2%; in the experiment on CCRF-CEM leukemia, 102%; in the experiment with MOLT-4 leukemia it was 102%.
Turning to `CC1(C)OC(=O)C(c2ccsc2)C(=O)O1`, the growth was 109% in the experiment on HCT-15 colon; 100% in the experiment on HT29 colon; 92.5% in the experiment on SNB-75 CNS; 108% in the experiment on SNB-19 CNS; 85% with PC-3 prostate; 101% in the experiment with SK-MEL-5 melanoma. Besides, the growth in the experiment on UACC-62 melanoma is 105%; in the experiment with LOX IMVI melanoma, 88.8%; with SK-MEL-28 melanoma it was 115%; in the experiment on SK-MEL-2 melanoma, 112%; in the experiment on EKVX NSCLC it was 105%; in the experiment with SN12C renal, 107%. The growth was 84.4% in the experiment on UO-31 renal; 91.8% in the experiment with TK-10 renal; 107% in the experiment on ACHN renal; 100% in the experiment with CAKI-1 renal; 113% in the experiment with A498 renal; 106% in the experiment with CCRF-CEM leukemia. Further, the growth in the experiment on MOLT-4 leukemia is 105%.
Consider `C/C(=C\c1ccc([N+](=O)[O-])cc1)C(=O)O`, for which the growth is 103% in the experiment with HCT-15 colon; 107% with HT29 colon; 88.5% with SNB-75 CNS; 97.7% with SNB-19 CNS; 84.2% with PC-3 prostate; 97.8% in the experiment on SK-MEL-5 melanoma. The growth with UACC-62 melanoma is 99.6%; in the experiment on LOX IMVI melanoma, 98.6%; with SK-MEL-28 melanoma, 111%; with SK-MEL-2 melanoma, 110%; with EKVX NSCLC it was 94.7%; in the experiment on SN12C renal, 99%. Further, the growth in the experiment on UO-31 renal was 95.3%; with TK-10 renal, 105%; in the experiment on ACHN renal, 98%; in the experiment on CAKI-1 renal it was 95.6%; in the experiment on A498 renal, 81.7%; in the experiment on CCRF-CEM leukemia, 87.6%. In addition, the growth with MOLT-4 leukemia was 102%.
As for `O=C(NCO)c1ccccc1`, the growth in the experiment with HCT-15 colon is 101%; in the experiment on HT29 colon, 109%; in the experiment with SNB-75 CNS it was 89.8%; in the experiment on SNB-19 CNS it was 107%; with U251 CNS it was 105%; in the experiment with SK-MEL-5 melanoma, 111%. Further, the growth with UACC-62 melanoma was 93.8%; with LOX IMVI melanoma, 105%; with SK-MEL-28 melanoma it was 105%; in the experiment with EKVX NSCLC, 108%; in the experiment on SN12C renal it was 105%; in the experiment on UO-31 renal, 78.9%. In addition, the growth in the experiment on TK-10 renal was 144%; in the experiment on ACHN renal it was 97.4%; with CAKI-1 renal, 98.5%; in the experiment on A498 renal, 106%; in the experiment on MOLT-4 leukemia, 95.4%.
For the molecule `CC(=O)Nc1cccc(Cl)c1C`, the growth with HCT-15 colon is 106%; with HT29 colon, 97.1%; in the experiment with SNB-75 CNS it was 87.1%; in the experiment on SNB-19 CNS it was 107%; with U251 CNS, 88.9%; in the experiment on SK-MEL-5 melanoma, 102%. In addition, the growth in the experiment with LOX IMVI melanoma was 96.8%; in the experiment with SK-MEL-28 melanoma, 107%; with SK-MEL-2 melanoma, 100%; in the experiment with EKVX NSCLC it was 101%; with SN12C renal, 99.7%; with UO-31 renal it was 85.3%. For the same molecule, the growth is 95.5% in the experiment with TK-10 renal, 106% with ACHN renal, 97.7% in the experiment on CAKI-1 renal and 93.3% in the experiment on A498 renal.
As to `C=CC[N+](C)(C)C`, the growth in the experiment with HCT-15 colon is 98.7%; in the experiment on HT29 colon it was 104%; in the experiment with SNB-75 CNS, 94.3%; with SNB-19 CNS, 98.7%; in the experiment on U251 CNS it was 101%; in the experiment with SK-MEL-5 melanoma, 105%. Besides, the growth in the experiment on UACC-62 melanoma was 102%; with LOX IMVI melanoma it was 92.2%; with SK-MEL-28 melanoma it was 107%; with SK-MEL-2 melanoma it was 111%; in the experiment with SN12C renal, 101%; in the experiment with UO-31 renal it was 97%. In addition, the growth was 92.7% in the experiment with TK-10 renal, 100% in the experiment with ACHN renal, 106% in the experiment with A498 renal and 94% with MOLT-4 leukemia.
As to `C/C(=N\NC(=O)c1ccccc1N)c1ccccc1O`, the growth with HCT-15 colon was 26.5%; with HT29 colon it was 37%; in the experiment on SNB-75 CNS, 83%; in the experiment with SNB-19 CNS, 56.6%; with PC-3 prostate it was 50.3%; in the experiment on SK-MEL-5 melanoma it was 60.5%. Further, the growth was 32% in the experiment with UACC-62 melanoma; 36.7% in the experiment with LOX IMVI melanoma; 60.9% with SK-MEL-28 melanoma; 71.2% with SK-MEL-2 melanoma; 41.1% in the experiment on SN12C renal; 29.3% in the experiment on UO-31 renal. Besides, the growth in the experiment on TK-10 renal was 27.6%; with ACHN renal it was 32.3%; with CAKI-1 renal, 3.89% (active); with A498 renal, 89%; with MOLT-4 leukemia it was 19.3%.
